About 83,000 compounds went through this panel and 20% of them were active in at least one assay; those are over-represented in the sample as a whole.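 For each line, cells grew in 96-well plates with the test compound present at a single concentration for 48 hours.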 A number with no mark means an inactive call. Activity calls are given as the source filed them. How the source made its calls: active means growth percent below 10; inactive means the rest.
What follows are compounds tested on HS 578T breast (assay: NCI-60 one-dose screen, 48 h (100 = growth as untreated, 0 = no growth, -100 = all killed)). Conditions: 10 µM unless noted.

Row | SMILES | growth
1 | COCCCN1CC(O)=C(c2nc(-c3ccc(C)cc3)cs2)C1=N | 102%
2 | O=C(Cn1c[n+](CC(=O)c2ccc(-c3ccccc3)cc2)c2ccccc21)Nc1cccc2cccnc12 | 33.5%
3 | CCN1Cc2nc3sc(C)c(C)c3c(=O)n2C=C1C | 43.2%
4 | Cc1ccc(-n2c3c(c(-c4ccccc4)c2-c2ccccc2)C2=NCCN2C=N3)cc1 | 94.8%
5 | CCCCC[n+]1ccc(SCC(=O)N(C)c2ccc(Oc3ccccc3)cc2)c2ccccc21 | 109%
6 | COc1cc(OC)cc(C(=O)C[n+]2cccc3cc[nH]c32)c1 | 101%
7 | CCOC(=O)[C@@H]1CCCN(S(=O)(=O)c2ccc(S(=O)(=O)N(CC)CC)c(F)c2)C1 | 93.5%
8 | Cn1ccc2c1CC1CN(Cc3ccco3)C(=O)C1C2C(=O)O (centres undefined) | 98.7%
9 | COc1ccc(CC(C)=C(c2ccc(OCCN3CCCCCC3)cc2)c2ccc(OCCN3CCCCCC3)cc2)cc1 | -61% (active)
10 | Nc1n[nH]c2cccc(C#Cc3cccc(C(=O)Nc4cccc(C(F)(F)F)c4)c3)c12 | 40.5%
11 | Cc1ccc(C(=O)/C(=C/c2ccc([N+](=O)[O-])cc2)SCc2ccc(Cl)cc2)cc1 | 88.2%
12 | O=C(O)c1ccc2c(c1)C(=O)N(Cc1ccccc1)C2=O | 99.7%
13 | O=Cc1ccc(-c2cn3ccnc3c(-c3ccc4ncn(Cc5ccccc5)c4c3)n2)cc1 | 54.4%
14 | CCc1ccc(CNc2ccc(N3CCOCC3)c(C(=O)O)c2)cc1 | 125%
